# Source: PubChem BioAssay (several laboratories)
# TIM10 inh = growth inhibitors of TIM10 yeast strain. S. cerevisiae TIM10 strain growth, BacTiter-Glo luminescence, 24 h. inhibition, % at 10 µM. 1.4% of 330,000 active;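 active = inhibition of 40% or more at the single tested concentration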;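 note: wild-type TIM10 isogenic control strain grown at permissive 25 °C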
# SKKanGAS inh = blocks kanamycin growth of S. pyogenes SKKanGAS strain; BacTiter-Glo, 6 h; 1.3% of 300,000 active; inhibition, % at 7.5 µM; AID 1662;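 active = mean replicate score, as percent of positive control median, at least 50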;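 note: strain carries kanamycin resistance gene driven by streptokinase promoter and grows in 40 µg/ml kanamycin; loss of luminescence reflects streptokinase promoter inhibition or plain growth inhibition; 0% = median of DMSO wells and 100% = positive control at its reference dose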
# PfHsp90 yeast 2 = growth inhibition of yeast expressing Plasmodium Hsp90; S. cerevisiae expressing PfHsp90, BacTiter-Glo ATP, 48 h; yeast lacking PDR1 and PDR3 efflux regulators; inhibition, % at 9.4 µM; 0.32% of 310,000 active;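 active = every replicate shows inhibition above about 80%, whatever the replicate mean, limit read from the data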;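 note: 0% = DMSO neutral controls and 100% = 20 µM radicicol positive controls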
# tim23-1 inh = tim23-1 yeast growth inhibition; S. cerevisiae tim23-1 growth, BacTiter-Glo luminescence, 24 h; inhibition, % at 20 µM; 1.3% of 330,000 active;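 active = growth inhibition of the mutant yeast at or above 50%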;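 note: temperature-sensitive mutant grown at 25 °C; plate controls were DMSO-treated mutant yeast for no effect and medium wells lacking yeast for full effect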
# NALP1 inh = blocks the NALP1 inflammasome reconstituted in yeast; S. cerevisiae NALP1/ASC/caspase-1 growth, X-gal OD620, 72 h; inhibition, % at 10 µM; 0.61% of 280,000 active; in the data active = inhibition mostly above about 24%, no sharp cut-off; inactive = mostly below about 32%
# tim10-1 inh = growth inhibitors of tim10-1 mutant yeast; S. cerevisiae tim10-1 ts strain growth, BacTiter-Glo, 24 h; inhibition, % at 20 µM; AID 463190; 2.2% of 330,000 active;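 active = inhibition of at least 40%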;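 note: mutant grown at 25 °C; 0% = DMSO wells with yeast and 100% = wells holding no yeast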
# tim23-1 confirm = confirmation of tim23-1 mutant yeast growth inhibitors; 83% of 4,400 active; S. cerevisiae tim23-1 growth, BacTiter-Glo luminescence, 24 h; shares compounds with tim23-1 inh; inhibition, % at 20 µM; AID 463218;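 active = inhibition above about 39% in either of two replicate wells at 20 µM, limit read from the data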;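 note: temperature-sensitive tim23-1 mutant grown at 25 °C; 0% = DMSO wells with yeast and 100% = medium wells without yeast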
# Numbers without * were called inactive; . = no result shown. In the library only some 4.8% were active in any assay of this set; here they are far more common.
SMILES,TIM10 inh,SKKanGAS inh,PfHsp90 yeast 2,tim23-1 inh,NALP1 inh,tim10-1 inh,tim23-1 confirm
N#C/C(=C\c1ccc(OC(F)F)cc1)C(=O)N1CCCCC1,25,-5,-8,62*,.,33,44*
O=c1c2cc(Br)ccc2nc(-c2ccccc2)n1O,10,33,14,60*,-19,23,50*
O=C(Nc1ccc(NC(=O)c2cccs2)c(Cl)c1)c1cccs1,28,-2,10,51*,1,8,65*
COCCCN(C(=S)Nc1cc(Cl)cc(Cl)c1)C(C)c1ccccn1 (stereo unspecified),25,18,2,63*,.,27,53*
COc1ccc(NC(=O)/C(C#N)=C/c2cccnc2)c(OC)c1,27,16,29,50*,-12,31,44*
COc1ccc(NC(=O)CSc2nnc(-c3cccnc3)o2)cc1,0,-2,-8,11,4,-2,.
Cc1ccc(NC(=O)CCCCCC2NC(=O)NC2C)cc1 (stereo unspecified),-12,-1,-7,5,6,4,.
O=C(Nc1ccc(F)c(Cl)c1)c1ccccc1,34,.,6,64*,.,14,67*
NNc1ncnc2scc(-c3ccc(Cl)cc3)c12,31,0,19,58*,25,6,50*
Cc1cccc(NC(=S)NC(=O)c2ccco2)c1C,25,-2,1,56*,-3,31,17
O=S(=O)(c1ccc(Br)cc1Cl)N1CCN(CCO)CC1,-1,-15,-28,-9,2,0,.
COc1ccc(-c2nnc(SC(C)C(=O)Nc3ccc4c(c3)OCCO4)o2)cc1 (stereo unspecified),2,-2,24,0,33,-16,.
Oc1c(Cl)cc(Cl)cc1C=Nc1ccc(Br)cc1,29,9,20,74*,16,11,72*
OC[C@@H]1[C@@H](c2ccc(Cl)cc2)C(c2cccc(Cl)c2)=NN1c1ccccc1,17,.,-26,49,.,20,.
CS(=O)(=O)c1ccc2nc(NC(=O)c3ccco3)sc2c1,29,2,27,54*,18,31,52*
COC(=O)N/N=C/c1ccccc1OCCOc1ccc(OC)cc1,-3,-6,-19,51*,13,2,48*
Cc1nc2ccccc2n1Cc1ccccc1,7,-1,4,2,19,5,.
CC(=O)NC(CC(=O)NC(C)c1ccc(Cl)cc1Cl)c1ccccc1 (stereo unspecified),-4,-5,0,1,13,20,.
CC(C)CCNC(=O)[C@@H](NC(=O)c1c(F)cccc1F)C(C)C,12,-3,.,16,-10,0,.
O=C(NC(=S)Nc1ccc(S(=O)(=O)N2CCCCC2)cc1)c1cccs1,-7,7,-25,2,21,18,.
COc1ccc(Nc2nc3ccc(OC)cc3s2)cc1,36,-3,-4,61*,7,26,40*
Cc1ccc(NC(=O)c2ccc(OCc3c(C)noc3C)cc2)cc1C,30,.,22,59*,.,-26,56*
Cc1ccn(-c2ccc(NC(=O)c3cccs3)cc2)n1,38,6,59,75*,-11,13,69*
CCOC(=O)c1cccc(NC(=O)c2cc3ccccc3o2)c1,27,-8,-1,58*,-2,23,52*
O=C1C(Cl)=C(Nc2ccccc2)C(=O)c2ccccc21,.,-10,2,.,45,.,.
SMILES,TIM10 inh,SKKanGAS inh,PfHsp90 yeast 2,tim23-1 inh,NALP1 inh,tim10-1 inh,tim23-1 confirm
COc1ccccc1N1CCN(C(=O)c2cc(=O)c3ccc(C)cc3o2)CC1,15,2,-5,18,4,28,.
O=c1c2ccccc2nc(-c2cccc(Cl)c2)n1O,36,-8,-118,59*,-23,15,59*
CCOc1ccccc1Nc1nc(-c2sc(NC(=O)c3ccco3)nc2C)cs1,1,43,-6,31,-10,17,.
O=C1C=C(c2ccc(O)cc2)C[C@@H](c2ccc(Cl)cc2)C1,-12,.,-21,53*,.,0,38
CCOc1cc(NCc2ccccc2)c2ncn(C(C)C)c2c1,22,.,-5,63*,.,-8,40*
CCOC(=O)Nc1ccc(C(=O)Oc2ccccc2)c(O)c1,20,-2,11,57*,2,19,54*
O=S(=O)(Nc1c(O)ccc2ccccc12)c1ccc(F)cc1,17,16,-7,15,.,29,.
NC(=O)C(c1ccc(Sc2ccccc2)nn1)c1ccc(Cl)cc1Cl (stereo unspecified),2,-2,17,15,21,16,.
Cc1ccc(/C=N/n2cnc3sc4c(c3c2=O)CCCC4)o1,7,-5,-2,17,9,13,.
CCCCCc1ccc(OCCCC[n+]2ccc(C)cc2)c(CCCCC)c1,-240,-15,-60,53*,10,-6,15
Fc1ccc(-c2csc(Nc3ccccn3)n2)cc1,9,-3,3,54*,27,18,41*
